Reference: PubChem BioAssay AID602376 (Johns Hopkins Ion Channel Center, 2012)
Measured potencies and affinities stand elsewhere. Results filed as inconclusive are left out. Activity calls are given as the source filed them.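 The calls were made as follows: active = raises choline transporter activity at one or more tested doses and gives a fitted dose-response curve; inconclusive = no clear call, values can overlap the other calls; inactive = no choline transporter activation at any dose, or no curve.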

target: High affinity choline transporter 1 (Homo sapiens) (UniProt Q9GZV3); assay: human choline transporter potentiators, potency – cell-based, 10-point CRC, membrane potential dye, dose response (AID 602376); settings: HEK293-CHT, choline-induced membrane potential dye, cells express CHT LV-AA mutant; series mostly up to 67 µM
Sequence (Q9GZV3 whole entry, looked up): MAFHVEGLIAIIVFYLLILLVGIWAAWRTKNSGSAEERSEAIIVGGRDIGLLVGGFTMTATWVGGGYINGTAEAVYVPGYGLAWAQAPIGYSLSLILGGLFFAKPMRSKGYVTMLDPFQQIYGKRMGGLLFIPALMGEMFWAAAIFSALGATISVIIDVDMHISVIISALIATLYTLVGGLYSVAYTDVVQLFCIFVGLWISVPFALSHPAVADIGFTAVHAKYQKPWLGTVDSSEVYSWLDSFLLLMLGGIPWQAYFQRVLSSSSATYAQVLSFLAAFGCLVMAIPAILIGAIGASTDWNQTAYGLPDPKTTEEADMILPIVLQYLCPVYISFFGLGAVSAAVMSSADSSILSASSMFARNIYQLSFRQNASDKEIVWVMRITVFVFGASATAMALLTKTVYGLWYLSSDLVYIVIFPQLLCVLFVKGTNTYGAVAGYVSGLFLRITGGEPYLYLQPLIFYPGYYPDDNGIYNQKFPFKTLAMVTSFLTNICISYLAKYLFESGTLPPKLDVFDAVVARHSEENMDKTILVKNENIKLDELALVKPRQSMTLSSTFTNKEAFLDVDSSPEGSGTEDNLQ

outcome, inactive:
COc1ccccc1N(C(=O)c1ccco1)C(C(=O)NC1CCCC1)c1cccs1 (stereo not given)
CCCC12CN(C(=O)c3ccc([N+](=O)[O-])cc3)CC(C)(CN(C(=O)c3ccc([N+](=O)[O-])cc3)C1)C2=O
CCc1cccc(OCCn2nc(C(=O)O)c3ccccc3c2=O)c1
Cc1cccc2c(=O)cc(C)n(CC(=O)N3CCOCC3)c12
Cc1ccc(Cl)cc1N1CCN(C(=O)C2CCC(=O)N(C3CCCCCC3)C2)CC1 (stereo not given)
N#Cc1c(N)oc(-c2ccco2)c1-c1ccco1
CCCCn1c(N)c(N(CCOC)C(=O)c2ccc(COc3ccccc3)o2)c(=O)[nH]c1=O
Cc1ccc(-c2c(C(=O)N(C)Cc3ccccc3)oc(=O)c3ccccc23)cc1
COC(=O)c1sc(NC(=O)C(C)c2ccccc2)nc1C (stereo not given)
CCC(C)c1ccccc1N1CC(C(=O)Nc2ccccc2N2CCCC2)CC1=O (stereo not given)
Cc1ccc(-n2c(SCCN)nnc2-c2cccc(C)c2)cc1
O=c1c2ccccc2n(CC(O)CN2CCOCC2)c2ccccc12 (stereo not given)
O=C1CCN(Cc2ccccc2)CCN1[C@H](COc1ccccc1)Cc1ccccc1
CN1CCN(Cc2nc3ccccc3c(=O)n2Cc2nc(-c3ccccc3F)cs2)CC1
NCCCC[C@H]1CN=C(N)N1CCCCC1CCCCC1
Clc1ccc(CN2C3=NCCN3c3ccccc32)cc1Cl
Cc1cccc2cc3c(N)c(C(=O)N4CCc5ccccc54)sc3nc12
CCc1cccc(C)c1NC(=O)CN(C)Cc1ccc(Br)cc1
CCOC(=O)C1(CC2CC2)CCN(Cc2cn[nH]c2-c2cccc(F)c2)CC1
O=C(COc1ccccc1)NCC(c1ccco1)N1CCN(c2ccccc2)CC1 (stereo not given)
CCOC(=O)c1c(C)n(-c2ccccc2)c2ccc(OCCN(C)C)cc12
CC(Sc1ccc(Cl)cc1)C(=O)Nc1ccccc1-c1ccccc1 (stereo not given)
CCOC(=O)C1CCN(C(=O)CCc2nnc3ccc(N4CCN(C)CC4)nn23)CC1
COc1ccc(-c2csc3nc(C)nc(N4CCCCC4)c23)cc1OC
O=C(Nc1cccc(Cl)c1N1CCOCC1)c1cc([N+](=O)[O-])ccc1N1CCOCC1
Cc1ccccc1SCC(=O)Nc1cc(C(F)(F)F)ccc1N1CCOCC1
CC(C)(C)n1nnnc1C(c1cccnc1)N1CCN(c2cccc(C(F)(F)F)c2)CC1 (stereo not given)
CCC(C)(C)C1CCc2nc3ccccc3c(C(=O)OC(C)C(=O)Nc3c(C)n(C)n(-c4ccccc4)c3=O)c2C1 (stereo not given)
CCCCn1c(=N)n(CC(O)COc2ccccc2)c2ccccc21 (stereo not given)
C=CCN1C(c2ccc(OCC)cc2)=CS/C1=C(\C#N)c1nnc2n1CCCCC2
COc1ccc(-c2cc(C(=O)NNC(=O)c3csc(N4CCOCC4)n3)c3ccccc3n2)cc1OC
COC(=O)CNC(c1ccccc1)c1cc(C)ccc1NC(=O)c1cccc(Cl)c1 (stereo not given)
Cc1nnc(N2CCC(C(=O)N3CCCCC3)CC2)c2nn(-c3ccc(Cl)cc3)c(C)c12
COc1ccc(CN2CCC(N(CCc3ccccc3)Cc3ccccc3)CC2)c(OC)c1
O=c1c2ccccc2nc2n1C(CSCc1ccc(Cl)cc1)CS2 (stereo not given)
CCOC(=O)c1cc2c(=O)n3ccccc3nc2n(CC2CCCO2)c1=NC(=O)/C=C/c1ccccc1 (stereo not given)
CCOc1cc(-c2sc(Nc3cc(C)ccc3OC)n[n+]2-c2ccccc2)ccc1OC
CC1(C)Cc2c(sc3nc4n(c(=N)c23)CCC4)CO1
CC(C)(C)N(NC(=O)c1ccccc1)C(=O)c1cccc(C(=O)N(NC(=O)c2ccccc2)C(C)(C)C)c1
CCOC(=O)c1c(NC(=O)CSc2nc3ccccc3o2)sc(C(C)=O)c1C
